“And” between values parts separate entries of the source, which are not always exact repeats. Equal values may be shown once. The panel holds about 83,000 compounds, 20% with a hit somewhere; the sample as a whole holds those more often.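 The endpoint reported here, percent growth, reads 100 for growth as untreated, 0 for no net growth and -100 for all cells dead.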 The source made the active and inactive calls. How the source made its calls: active means growth percent below 10; inactive means the rest.
How the values were obtained:
Test in all cases: NCI-60 one-dose screen, 48 h (100 = growth as untreated, 0 = no growth, -100 = all killed)
[1] = tested on: MOLT-4 leukemia
[2] = tested on: SR leukemia
[3] = tested on: RPMI-8226 leukemia
[4] = tested on: OVCAR-8 ovarian; settings: 10 µM unless noted
[5] = tested on: OVCAR-5 ovarian; settings: 10 µM unless noted
[6] = tested on: OVCAR-4 ovarian
[7] = tested on: SK-OV-3 ovarian
[8] = tested on: IGROV1 ovarian
[9] = tested on: OVCAR-3 ovarian
[10] = tested on: HS 578T breast
[11] = tested on: NCI/ADR-RES ovarian
[12] = tested on: T-47D breast
[13] = tested on: BT-549 breast
[14] = tested on: MDA-MB-435 melanoma
[15] = tested on: SW-620 colon
[16] = tested on: MCF7 breast
[17] = tested on: HCT-116 colon; settings: 10 µM unless noted
[18] = tested on: HCC-2998 colon
[19] = tested on: KM12 colon

Measured: growth

Cc1ccc(NC2=N[C@]34CC(=O)CC[C@]3(C)[C@H]3CC[C@]5(C)C(=O)CC[C@H]5[C@@H]3C[C@@H]4S2)c(C)c1
inactive: [4] 31.7% | [5] 59.1% | [6]; 10 µM unless noted 59.6% | [7]; 10 µM unless noted 78.5% | [8]; 10 µM unless noted 17.7% | [10]; 10 µM unless noted 45.3% | [11]; 10 µM unless noted 53.4% | [12]; 10 µM unless noted 41.8% | [14]; 10 µM unless noted 16.9% | [16]; 10 µM unless noted 18.2% | [18]; 10 µM unless noted 84.5% | [19]; 10 µM unless noted 44.5%
active: [1]; 10 µM unless noted -0.311% | [2]; 10 µM unless noted -0.627% | [3]; 10 µM unless noted -3.52% | [9]; 10 µM unless noted -6.33% | [13]; 10 µM unless noted 2.85% | [15]; 10 µM unless noted 4.35% | [17] -27.3%

COc1ccc(CN)cc1OC
inactive: [1]; 10 µM unless noted 112% and 95.2% | [2]; 10 µM unless noted 104% | [3]; 10 µM unless noted 112% and 105% | [4] 109% and 102% | [5] 110% and 94.9% | [6]; 10 µM unless noted 125% and 104% | [7]; 10 µM unless noted 113% and 105% | [8]; 10 µM unless noted 110% and 101% | [9]; 10 µM unless noted 109% and 107% | [10]; 10 µM unless noted 110% and 101% | [11]; 10 µM unless noted 106% and 103% | [12]; 10 µM unless noted 113% and 97.4% | [13]; 10 µM unless noted 113% and 102% | [14]; 10 µM unless noted 109% | [15]; 10 µM unless noted 111% and 99.5% | [16]; 10 µM unless noted 103% and 95.5% | [17] 97.8% and 102% | [18]; 10 µM unless noted 91% and 106% | [19]; 10 µM unless noted 120% and 106%

O=C(O)CCCc1ccc(N(CCCl)CCCl)cc1
inactive: [1]; 10 µM 73.4% and 35.5% | [2]; 10 µM 44.8% and 19.5% | [3]; 10 µM 84.4% and 90.7% | [4] 87.5% | [6]; 10 µM 102% and 107% | [6]; 75 µM 83.2% | [7]; 10 µM 101% and 108% | [7]; 75 µM 59.8% | [8]; 10 µM 80.2% | [8]; 75 µM 50.9% | [9]; 10 µM 111% and 108% | [9]; 75 µM 18.9% | [10]; 10 µM 120% and 113% | [11]; 10 µM 96.3% and 89% | [11]; 75 µM 31% | [12]; 10 µM 87.2% and 74.8% | [12]; 75 µM 27.3% | [13]; 10 µM 86.7% and 96.5% | [13]; 75 µM 11.7% | [14]; 10 µM 102% and 97.9% | [14]; 75 µM 38.8% | [15]; 10 µM 86.5% and 82.8% | [15]; 75 µM 51.3% | [16]; 10 µM 80.9% and 68.4% | [16]; 75 µM 24.9% | [18]; 10 µM 85.1% and 87.7% | [19]; 10 µM 105% and 98% | [19]; 75 µM 65.3%
active: [1]; 75 µM 6.72% | [2]; 75 µM 5.82% | [3]; 75 µM 7.4% | [10]; 75 µM -4.49% | [18]; 75 µM 6.85%

CCCCCCCCCCCCCCCCCC1OCC(COC(=O)O[C@@H](C(=O)O[C@H]2C[C@@]3(O)[C@@H](OC(=O)c4ccccc4)[C@@H]4[C@]5(OC(C)=O)CO[C@@H]5C[C@H](O)[C@@]4(C)C(=O)[C@H](OC(C)=O)C(=C2C)C3(C)C)[C@@H](NC(=O)c2ccccc2)c2ccccc2)O1 (some centres not stated)
active: [3]; 10 µM unless noted 4.08% | [14]; 10 µM unless noted -71.2%
inactive: [1]; 10 µM unless noted 43.6% | [2]; 10 µM unless noted 18% | [4] 48.9% | [5] 55.5% | [6]; 10 µM unless noted 67.4% | [7]; 10 µM unless noted 49.5% | [8]; 10 µM unless noted 47.6% | [9]; 10 µM unless noted 15.7% | [10]; 10 µM unless noted 28.9% | [11]; 10 µM unless noted 103% | [12]; 10 µM unless noted 32.9% | [13]; 10 µM unless noted 58.8% | [15]; 10 µM unless noted 39.6% | [16]; 10 µM unless noted 18.3% | [17] 18.2% | [18]; 10 µM unless noted 32% | [19]; 10 µM unless noted 14.3%

O=C1c2ccccc2C(=O)N1N1CC1c1ccccc1 (configuration not stated)
inactive: [1]; 10 µM unless noted 83.5% | [2]; 10 µM unless noted 77.9% | [3]; 10 µM unless noted 101% | [4] 112% | [5] 113% | [6]; 10 µM unless noted 101% | [7]; 10 µM unless noted 102% | [8]; 10 µM unless noted 95.4% | [9]; 10 µM unless noted 107% | [10]; 10 µM unless noted 112% | [11]; 10 µM unless noted 104% | [12]; 10 µM unless noted 89.2% | [13]; 10 µM unless noted 99% | [14]; 10 µM unless noted 102% | [15]; 10 µM unless noted 105% | [16]; 10 µM unless noted 84.1% | [17] 95.4% | [18]; 10 µM unless noted 103% | [19]; 10 µM unless noted 104%

CC[PH+](CC)CC.O=COC1OC([S-])C(OC=O)C(OC=O)C1OC=O.[Au+] (configuration not stated)
active: [1]; 10 µM unless noted -29.1% | [2]; 10 µM unless noted -18.4% | [3]; 10 µM unless noted -27.2% | [4] 1.43% | [5] -98.5% | [6]; 10 µM unless noted -89.8% | [7]; 10 µM unless noted -45.5% | [8]; 10 µM unless noted -78.3% | [9]; 10 µM unless noted -91.8% | [12]; 10 µM unless noted -82.7% | [13]; 10 µM unless noted -80.8% | [14]; 10 µM unless noted -72.2% | [15]; 10 µM unless noted -76.3% | [16]; 10 µM unless noted -69.2% | [18]; 10 µM unless noted -90% | [19]; 10 µM unless noted -78.9%
inactive: [10]; 10 µM unless noted 14.5% | [11]; 10 µM unless noted 18.7%
